YjeE inh = YjeE (TsaE) inhibition, E. coli; P0AF67; purified YjeE enzyme, qHTS inhibition assay; Potency, µM; hit rate 0.05% among 71,000
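Fluorescence polarization of a BODIPY Texas Red–ADP probe (2 uM) bound to purified YjeE (10 uM) was read after 15 min room-temperature incubation with compounds. Loss of polarization marks inhibitors; ADP serves as titrated control.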
BRCT inh red = BRCT-phosphoprotein interaction inhibition (red fluorophore). P38398. BRCT-phosphopeptide binding, red fluorescence polarization. Potency, µM (series often up to 76.9 µM), for inactives: top-dose activity change, negative = inhibition, hits mostly inhibitors. hit rate 0.03% among 75,000. AID 892; note: % is set by controls: 0 for no effect and ±100 for the full control effect
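Fluorescence polarization: 100 nM His-tagged BRCA1 BRCT with 100 nM TAMRA-labelled phospho-BACH1 decapeptide, phosphate buffer pH 7.3 with 150 mM NaCl, DTT, 0.01% Tween 20; 12 min RT. Binding inhibition seen as FP decrease.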
BRCT inh green = blocks human BRCA1 BRCT binding to phosphopeptide, green readout | P38398 | BRCA1 BRCT-phosphopeptide binding, green fluorescence polarization | Potency, µM (series often up to 76.9 µM), without a hit: at the highest dose activity change, negative = inhibition, hits mostly inhibitors | hit rate 0.05% among 75,000;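 note: potency is the fitted concentration of half-maximal effect; plate controls were peptide without protein for full effect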
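Fluorescence polarization: His-tagged BRCT (~35 kDa BRCA1 C-terminus, 250 nM) bound to 100 nM fluorescein-labeled phosphorylated 10-aa BACH1 peptide, pH 7.3 phosphate buffer with DTT and Tween 20. Compounds incubated 12 min at room temperature; inhibition read as lowered polarization.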
HEK293 cAMP cs = counter-screen for TSHR agonists: cAMP increase in parental HEK293; parental HEK293 CNG cAMP sensor, membrane potential fluorescence; Potency, µM (doses to about 57.1 µM), without a hit: at the top dose activation, most hits filed as activators; hit rate 2.5% among 73,000; note: potency is the fitted concentration of half-maximal effect; % of control where 0% means no effect; nearly all actives have a fitted effect of over 55% in size
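Parental HEK 293 cells stably expressing a modified CNG channel (no TSHR) report cAMP rise as membrane depolarization. Membrane potential dye with 100 uM RO 20-1724 was loaded for 60 min at room temperature, then compound added for 30 min; fluorescence read at 590 nm.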
Hsp90 Hop PPI = changes Hsp90-Hop TPR2A binding signal, up or down | AlphaScreen TPR2A-His6 binding biotin-Hsp90 C-terminal peptide | Potency, µM (highest dose often 57 µM), for the others: at the top dose activity change, negative = inhibition | hit rate 0.44% among 71,000 | AID 595; active = well fitted curve in either direction with a large enough effect; inconclusive = small, poorly fitted or top-dose-only effect, or another doubt; note: potency is the fitted concentration of half-maximal effect; % is set by controls: 0 for no effect and ±100 for the full control effect
TSHR ag = TSH receptor (human) agonism | P16473 | HEK293-CNG-TSHR cells (CNG channel as cAMP sensor), membrane potential dye, cAMP | Potency, µM (doses to about 57.1 µM), inactives show at the top dose activation, actives largely listed as activators | hit rate 0.48% among 73,000; active = well fitted activation curve with a large enough effect in the main read-out, with a control signal flat, not every such curve was filed as active; inconclusive = small, poorly fitted or top-dose-only effect, or a change in a side signal; inactive = no such curve, though single readings can be large or run the other way; % of control where 0% means no effect;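 note: the control signal comes from parental cells without the receptor; potency is the fitted concentration of half-maximal effect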
Target sequence (P16473 whole entry, looked up): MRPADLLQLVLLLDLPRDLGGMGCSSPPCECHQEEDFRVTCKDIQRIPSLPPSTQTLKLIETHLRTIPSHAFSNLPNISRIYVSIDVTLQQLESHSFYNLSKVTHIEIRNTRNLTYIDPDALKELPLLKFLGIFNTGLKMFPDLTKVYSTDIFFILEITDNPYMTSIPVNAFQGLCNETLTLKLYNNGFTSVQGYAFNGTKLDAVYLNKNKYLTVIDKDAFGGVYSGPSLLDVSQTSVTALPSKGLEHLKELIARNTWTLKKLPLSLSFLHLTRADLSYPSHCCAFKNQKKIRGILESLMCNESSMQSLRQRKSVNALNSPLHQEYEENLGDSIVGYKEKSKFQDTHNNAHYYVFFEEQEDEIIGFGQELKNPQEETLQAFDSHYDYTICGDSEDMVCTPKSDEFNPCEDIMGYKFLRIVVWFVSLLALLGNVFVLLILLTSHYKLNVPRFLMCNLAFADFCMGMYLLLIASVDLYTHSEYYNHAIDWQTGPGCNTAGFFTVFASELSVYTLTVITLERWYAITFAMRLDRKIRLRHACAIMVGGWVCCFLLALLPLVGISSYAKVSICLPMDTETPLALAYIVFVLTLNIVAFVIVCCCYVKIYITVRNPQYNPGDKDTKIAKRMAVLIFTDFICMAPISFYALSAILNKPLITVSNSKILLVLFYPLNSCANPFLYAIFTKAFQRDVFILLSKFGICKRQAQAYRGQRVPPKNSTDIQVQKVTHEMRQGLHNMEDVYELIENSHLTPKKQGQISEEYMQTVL
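HEK 293 cells stably expressing TSHR and a cAMP-gated CNG channel; parental CNG-only cells as counterscreen. Cells preloaded 60 min with membrane potential dye plus 100 uM RO 20-1724, then compound 30 min; fluorescence read at 590 nm.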
An asterisk follows results filed as active; i = inactive; ? = inconclusive; / = not tested or not shown; [ ] = dose if it differs, or a comment. The list is not random: actives were taken first. Their share in the collection is about 3.3%. Unless noted, calls come from the whole dose curve; as a rule, active = well fitted curve in the direction sought with a large enough effect; inconclusive = small, poorly fitted or top-dose-only effect, or another doubt; inactive = no such curve, though single readings can be large; an effect the other way counts as inactive or inconclusive.

SMILES | YjeE inh | BRCT inh red | BRCT inh green | HEK293 cAMP cs | Hsp90 Hop PPI | TSHR ag
CN1CCc2cc(Cl)c(O)cc2[C@@H](c2ccccc2)C1 | i | 1.1% | 1.1% | 25.1µM* | -5.9% | ?
O=C(O[C@@H]1Cc2c(O)cc(O)cc2OC1c1ccc(O)c(O)c1)c1cc(O)c(O)c(O)c1 (some centres not stated) | / | 0.1% | 2.5% | / | / | /
CCC(=O)N(Cc1cc2cc(OC)ccc2[nH]c1=O)c1ccc(C)cc1C | i | 2.2% | 4.0% | 31.6µM* | -4.8% | ?
N[C@@H](Cc1c[nH]c2ccccc12)C(=O)NCC(=O)O | i | / | / | -0.1% | -4.5% | -0.9%
COc1ccc(-c2cc(C(F)(F)F)nc(N3CCN(c4ccccc4)CC3)n2)cc1OC | i | 1.0% | -3.1% | 9.9% | -6.0% | 8.9%
Cc1cc(C(=O)CSc2nc3ccccc3o2)c(C)n1C1CC1 | i | -1.3% | -0.8% | 15.8µM* | ? | ?
NC(=O)CN1CCN(C(=O)NC2CCCCC2)CC1 | i | -1.2% | -0.9% | 25.1µM* | -4.5%[2.3 µM] | ?
CCOC(=O)C1CCN(Cc2ccc(O)c3ncccc23)CC1 | i | 0.2% | -2.2% | 9.7% | 5.01µM* | -14.5%
Cc1ccc2c(c1)N(CC(=O)NCCN1CCOCC1)C(=O)CO2 | i | 0.2% | -0.5% | 0.1% | 0.7% | 4.2%
O=C(CCC(=O)OCC(F)(F)C(F)F)Nc1ccc(Cl)cc1 | i | 1.3% | -0.3% | 31.6µM* | -1.6% | ?
CC(=O)O[C@@H]1[C@H]([N+]2(C)CCCCC2)C[C@@H]2[C@@H]3CC[C@@H]4C[C@@H](OC(C)=O)[C@H]([N+]5(C)CCCCC5)C[C@@]4(C)[C@H]3CC[C@]21C | i | -0.9% | -2.1% | 0.1% | -1.0% | 1.9%
CC1(C(=O)NCC2CC2)C=CC2(CCCCC2)N1C(=O)c1ccccc1 (configuration not stated) | i | -0.4% | -2.0% | 10µM* | -2.9% | ?
COc1cccc(/C=N/n2c(C)nc3ccccc32)c1OC | i | -0.3% | -1.4% | 15.8µM* | -1.7% | ?
COc1cc([C@H](O)C(=O)O)ccc1O | i | 0.6% | -2.4% | -7.9% | -1.4% | /
Cc1cc(C)nc(NCCCc2ccccc2)n1 | i | 0.2% | -3.0% | 28.3% | 2.4% | 4.5%
CCNc1ncc2nc(C)c(=O)n(C3CC3)c2n1 | i | -2.2% | -2.7% | 9.1% | -2.9% | 2.6%
CCN(CC)C(=O)Sc1cccc2cccnc12 | i | -0.8% | -0.6% | 5.1% | -3.5% | -2.1%
COCCNC(=O)c1ccccc1-c1nc(-c2ccccc2OC)no1 | i | -2.1% | -1.0% | 6.3% | -4.7% | 17.6%
COc1cccc(Cn2c(Oc3cccc(C)c3)nc3c2c(=O)n(C)c(=O)n3C)c1 | i | -1.7% | 3.9% | 25.1µM* | -20.8% | ?
CC(=O)c1sc(NC(=O)C2(F)C(F)(F)C(F)(F)C(F)(F)C(F)(F)C2(F)F)nc1C | i | -0.1% | -1.7% | 12.6µM* | -3.3% | ?
COc1cccc(-n2nnnc2SCC(=O)Nc2cccc(C)n2)c1 | i | -0.5% | 0.1% | 25.1µM* | -0.9% | ?
CNc1ncnc2c1ncn2[C@@H]1O[C@H](CO)[C@@H](O)[C@@H]1O | i | 0.3%[34.4 µM] | -0.9%[34.4 µM] | ? | -5.2%[26 µM] | ?
O=c1[nH][nH]c(=S)c(=O)[nH]1 | i | 0.5%[15.4 µM] | 0.5%[15.4 µM] | ? | -2.1%[11 µM] | ?
NC[C@H](O)C1CCCCCCC1 | i | -2.3% | -2.6% | -1.2% | 2.0% | 4.0%
COc1ccc(C(C)=O)cc1COC(=O)c1cc(C)oc1C | i | -0.7% | 1.0% | 25.1µM* | 5.3% | ?
SMILES | YjeE inh | BRCT inh red | BRCT inh green | HEK293 cAMP cs | Hsp90 Hop PPI | TSHR ag
CC1=C(\C=C/C(C)=C/C=C\C(C)=C\C(=O)Nc2ccc(O)cc2)C(C)(C)CCC1 | i | / | / | 0.9% | -18.7% | 11.4%
CCC(=O)[C@@H](c1ccccc1)c1ccccn1 | i | 1.9%[15.4 µM] | -1.5%[15.4 µM] | 9.6%[11.4 µM] | 0.3%[11 µM] | 0.7%[11.4 µM]
Cc1ccc2c(CC(=O)NCc3ccco3)coc2c1C | i | 0.6% | 0.8% | 22.7% | -1.1% | 20µM*
CCN(CC)C(c1ccc(C)cc1)c1nnnn1C1CCCCC1 (configuration not stated) | i | -0.7% | -2.5% | 15.8µM* | 18.2% | ?
N#Cc1cc2cc3c(cc2nc1SCC(=O)OC1CCCCC1)OCO3 | i | -0.8% | 1.5% | 15.8µM* | 9.6% | ?
Cn1c(=O)c2c(nc(N3CCNCC3)n2Cc2cccc3ccccc23)n(C)c1=O | i | -0.2% | -0.5% | 1.6% | -3.3% | -8.7%
Cc1cc(C)n(-c2nnc(C)n2/N=C/c2ccccc2OCc2ccccc2Cl)n1 | i | 0.5% | 7.1% | 1.26µM* | ? | ?
O=S(=O)(c1ccc(NC2CCCc3ccccc32)nc1)N1CCOCC1 (configuration not stated) | i | -0.4% | -0.1% | 19.7% | -1.9% | 7.2%
c1csc(CSc2nc3ccccc3s2)c1 | i | 0.7% | -0.4% | 13.8% | ? | 7.1%
Cn1cccc1-c1nc2ccccc2n1Cc1ccccc1 | i | -1.4% | 0.3% | 31.6µM* | -15.2% | ?
C=CCn1c(C)cc(C(=O)CSc2nc3ccccc3c(=O)[nH]2)c1C | i | -0.3% | -0.1% | 25.1µM* | -3.8% | ?
COc1ccc2oc(C(=O)OCC(=O)c3ccc4c(c3)OCCO4)c(C)c2c1 | i | -0.4% | -0.5% | 20µM* | -2.0% | ?
Cc1nc2ccccc2c(=O)n1/N=C/c1ccc(N(C)C)cc1 | i | 0.2% | -2.5% | 1.3% | -4.9% | 0.2%
COc1ccc(CNc2ncnc3ccc(-c4c(C)noc4C)cc23)c(OC)c1 | i | -0.1% | 1.1% | 18.5% | -5.1% | 16.8%
Oc1cc(O)cc(/C=C\c2ccc(O)c(O)c2)c1 | i | -1.5% | -3.3% | -8.6% | ? | 1.6%
CCOc1ccccc1NC(=O)c1ccccc1-c1nc(-c2ccccc2OC)no1 | i | 0.9% | 3.9% | 20µM* | 0.4% | ?
Cc1ccc(-c2noc(CSc3nnnn3C3CCCCC3)n2)cc1 | i | -0.4% | -0.2% | 46.7% | 8.1% | 25.1µM*

Source: PubChem BioAssay (National Center for Advancing Translational Sciences (NCATS))
